Here are results for 7 compounds from PubChem BioAssay (NCATS).

Assay [1] is described as follows: qHTS Assay for Identifying Gametocytocidal Compounds (AID 743244). Also: potency is read from the fitted curve at half-maximal effect. Conditions: P. falciparum 3D7 stage III-V gametocytes, alamarBlue, 72 h; max response: stronger effect = lower value. An outline of the steps: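 Late gametocytes (III–V), P. falciparum 3D7; 72 h drug, then 24 h alamarBlue; resazurin reduction read by fluorescence.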
Assay [2] addresses DNA polymerase eta (Homo sapiens) (UniProt Q9Y253). In words: qHTS for Inhibitors of Polymerase Eta: Confirmatory Assay for Cherry-picked Compounds (AID 720502). Also: potency is read from the fitted curve at half-maximal effect. Conditions: Pol eta primer extension, TAMRA/BHQ fluorescence, 10 min. An outline of the steps: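 Pol eta 10 nM; substrate 50 nM final (unlabeled primer, TAMRA reporter, BHQ-2 template); preincub. 15 min RT; reads t=0 and t=10 min at ex525/em598.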

The nature of assay [3]: qHTS profiling for inhibitors of Plasmodium falciparum (3D7) proliferation (AID 743322).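 Also: infected erythrocytes exposed to compound for 72 h before lysis; 100% = DMSO vehicle wells and 0% = 0.29 µM artemisinin.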 Conditions: P. falciparum 3D7 proliferation; at 28.7 µM (top of the series) unless noted. An outline of the steps:
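Parasite DNA was quantified by SYBR Green I fluorescence (ex 485, em 535 nm) after overnight lysis in saponin/Triton buffer at room temperature. Cultures at 0.3% parasitemia and 2.5% hematocrit were first exposed to compound for 72 h at 37 C; signals were normalised to artemisinin (0.29 uM) and vehicle wells.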

The nature of assay [4]: qHTS profiling for inhibitors of Plasmodium falciparum (DD2) proliferation (AID 743323; call rule not given here). Conditions: lower = more inhibition; at 28.7 µM (top of the series) unless noted. An outline of the steps: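 Parasite DNA quantified by SYBR Green fluorescence (ex 485, em 535 nm) after saponin/Triton lysis and overnight dark incubation. Cultures: 0.3% parasitemia, 2.5% hematocrit, 72 h, 37 C; data scaled between DMSO and 0.29 uM artemisinin.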
For orientation: qHTS replaces the single test concentration by a dilution series.

The nature of assay [5]: qHTS profiling for inhibitors of Plasmodium falciparum (HB3) proliferation (AID 743324).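 Also: 100% = DMSO vehicle wells and 0% = artemisinin-treated control wells.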 The note with it: Plasmodium falciparum HB3 blood-stage proliferation; at 28.7 µM (top of the series) unless noted. An outline of the steps:
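SYBR Green fluorescence (485 ex/535 em) of lysed cultures, incubated overnight at room temperature in the dark, quantifies parasite DNA. Infected erythrocytes at 0.3% parasitemia and 2.5% hematocrit were exposed 72 h; values normalized to DMSO and 0.29 uM artemisinin controls.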

For assay [6], the target named is Cytochrome P450 2C9 (Homo sapiens) (UniProt P11712). In words: qHTS Assay for Inhibitors and Substrates of Cytochrome P450 2C9 (AID 883). Also: nearly all actives have a fitted effect of over 60% in size. Also: potency is read from the fitted curve at half-maximal effect. An outline of the steps: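 Signal: luciferase luminescence reporting luciferin produced by CYP2C9. Conditions: 10nM enzyme, Luciferin-H 100uM at KM, 25mM KPO4, 37C, 60 min NADPH-driven reaction. Reference: 57uM sulphaphenazole as 100% inhibition.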
Chain of Cytochrome P450 2C9 (Homo sapiens) (P11712 whole entry, looked up): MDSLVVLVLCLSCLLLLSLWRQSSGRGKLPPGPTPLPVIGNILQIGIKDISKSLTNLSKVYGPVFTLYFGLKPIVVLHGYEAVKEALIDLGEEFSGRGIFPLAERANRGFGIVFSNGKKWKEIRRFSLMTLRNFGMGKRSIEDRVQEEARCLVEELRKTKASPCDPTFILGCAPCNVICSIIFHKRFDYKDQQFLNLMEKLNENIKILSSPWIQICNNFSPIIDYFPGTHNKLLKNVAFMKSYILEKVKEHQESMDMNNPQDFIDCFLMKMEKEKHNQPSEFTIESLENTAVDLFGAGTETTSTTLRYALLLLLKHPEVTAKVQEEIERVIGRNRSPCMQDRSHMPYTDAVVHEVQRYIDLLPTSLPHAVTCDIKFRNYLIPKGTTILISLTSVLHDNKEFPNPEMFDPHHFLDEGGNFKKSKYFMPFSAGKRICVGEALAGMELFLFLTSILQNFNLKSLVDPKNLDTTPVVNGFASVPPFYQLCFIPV

The target of assay [7] is Cytochrome P450 3A4 (Homo sapiens) (UniProt P08684). In words: qHTS Assay for Inhibitors and Substrates of Cytochrome P450 3A4 (AID 884). Also: potency is read from the fitted curve at half-maximal effect; nearly all actives have a fitted effect of over 50% in size. Summed up: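 Luminescent readout of luciferin produced by CYP3A4 (20 nM) dealkylation of Luciferin-PPXE, 25 uM (its KM). NADPH-driven reaction ran 60 min at RT after 10 min compound preincubation; data scaled to 57 uM ketoconazole as 100% inhibition.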
Chain of Cytochrome P450 3A4 (Homo sapiens) (P08684 whole entry, looked up): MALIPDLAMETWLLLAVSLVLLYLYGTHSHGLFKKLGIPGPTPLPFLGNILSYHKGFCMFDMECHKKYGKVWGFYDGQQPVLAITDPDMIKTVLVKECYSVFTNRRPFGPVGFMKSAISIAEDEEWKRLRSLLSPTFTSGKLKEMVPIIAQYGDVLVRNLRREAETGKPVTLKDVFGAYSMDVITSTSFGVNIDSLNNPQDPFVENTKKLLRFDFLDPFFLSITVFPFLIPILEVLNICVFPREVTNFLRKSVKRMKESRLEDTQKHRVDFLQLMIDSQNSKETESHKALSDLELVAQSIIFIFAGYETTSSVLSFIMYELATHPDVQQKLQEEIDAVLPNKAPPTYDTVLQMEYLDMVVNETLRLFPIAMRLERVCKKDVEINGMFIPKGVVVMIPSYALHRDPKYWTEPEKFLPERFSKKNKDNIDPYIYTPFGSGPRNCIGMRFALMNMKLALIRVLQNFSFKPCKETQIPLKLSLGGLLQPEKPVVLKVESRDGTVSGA

For assay [8] the target is unchanged. Briefly: qHTS Assay for Activators of Cytochrome P450 3A4 (AID 885). Also: nearly all actives have a fitted effect of over 65% in size. An outline of the steps:
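Luminescent readout of luciferin formed from 25 uM Luciferin-PPXE (KM level) by 20 nM CYP3A4 in 200 mM KPO4, with 60 min NADPH-driven reaction at room temperature after 10 min compound exposure. Ketoconazole (57 uM) defined 100% inhibition.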

In assay [9] the target is Cytochrome P450 2D6 (Homo sapiens) (UniProt P10635). Briefly: qHTS Assay for Inhibitors and Substrates of Cytochrome P450 2D6 (AID 891). Also: potency is read from the fitted curve at half-maximal effect; nearly all actives have a fitted effect of over 60% in size. Summed up:
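Luminescent read-out of luciferin formed by 5 nM human CYP2D6 demethylating 30 uM Luciferin-ME EGE (Km level) over 60 min at room temperature after NADPH regeneration addition. Data normalized to full inhibition by 1.43 uM quinidine.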

Assay [10] concerns the target Cytochrome P450 2C19 (Homo sapiens) (UniProt P33261). Briefly: qHTS Assay for Inhibitors and Substrates of Cytochrome P450 2C19 (AID 899). Also: potency is read from the fitted curve at half-maximal effect; nearly all actives have a fitted effect of over 60% in size. An outline of the steps:
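Signal comes from luciferase acting on luciferin released by CYP2C19-mediated hydroxylation of Luciferin-H EGE, 10uM (KM). Assay mix: 5nM enzyme, 50mM KPO4; 60 min at 37C with NADPH regeneration. Data normalized against 57uM ketoconazole.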

Assay [11] can be described thus: qHTS assay for small molecule agonists of the antioxidant response element (ARE) signaling pathway (AID 651741; active = well fitted activation curve with a large enough effect in the signal ratio; the % refers to the signal ratio; also: potency is read from the fitted curve at half-maximal effect). An outline of the steps: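 Stably integrated ARE-beta-lactamase reporter HepG2 cells; 16 h compound incubation, 37 C; LiveBLAzer FRET substrate 2 h at room temperature; fluorescence intensity.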
Assay [12] is described as follows: qHTS assay for environmental chemicals that activate the Aryl hydrocarbon Receptor (AhR) signaling pathway (AID 651777). Also: % of control where 0% means no effect; nearly all actives have a fitted effect of over 15% in size. Conditions: 1A2-DRE human hepatoma cells, luciferase, 24 h; activation: stronger effect = higher value. An outline of the steps:
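Human hepatoma 1A2-DRE cells stably carrying a DRE/CYP1A2 promoter–luciferase reporter, 1,200 cells/well, exposed to compound 24 hr at 37 C. Luciferase read by One-Glo luminescence after 30 min at room temperature; increased signal marks AhR activation.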

Assay [13] addresses Peroxisome proliferator-activated receptor alpha (Homo sapiens) (UniProt Q07869). In words: qHTS assay for small molecule agonists of the peroxisome proliferator-activated receptor alpha (PPARalpha) signaling pathway (AID 651778). Also: % of control where 0% means no effect. Conditions: PathHunter PPARalpha complementation, chemiluminescence, 6 h; max response: stronger effect = higher value. Summed up: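 Enzyme-fragment complementation assay in which ligand-bound PPARalpha translocates and forms an active enzyme that generates chemiluminescence. Cells were plated overnight, exposed to compound for 6 hr at 37 C, and then given detection reagent for 60 min at room temperature.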

A short description of assay [14]: qHTS assay for small molecule agonists of the antioxidant response element (ARE) signaling pathway measured by Nrf2-dependant transcriptional activity (AID 720636; active = well fitted curve in the direction sought with a large enough effect in the repeat runs; an effect the other way counts as inactive or inconclusive; also: potency is read from the fitted curve at half-maximal effect). Summed up: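 ARE-luc HepG2 cells carrying an Nrf2-responsive luciferase reporter, in medium with 1% dialyzed FBS, exposed to compound for 16 hr at 37 C, 5% CO2. Luminescence read 30 min after ONE-Glo addition.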

Assay [15] in a line: qHTS assay for small molecule agonists of the antioxidant response element (ARE) signaling pathway measured by Nrf2-dependant transcriptional activity - cell viability counter screen (AID 720653; active = well fitted curve in the direction sought with a large enough effect in the repeat runs; an effect the other way counts as inactive or inconclusive; also: potency is read from the fitted curve at half-maximal effect). The note with it: ARE-bla HepG2 viability, CellTiter-Glo ATP luminescence, 16 h; max response: stronger effect = lower value. An outline of the steps:
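ARE-bla HepG2 cells treated with compounds for 16 h at 37C; this counter screen measures viability as intracellular ATP by CellTiter-Glo luminescence after 30 min at room temperature.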

Assay [16] is described as follows: qHTS assay for cell viability of HEK293 cells (AID 743288). Also: potency is read from the fitted curve at half-maximal effect; nearly all actives have a fitted effect of over 50% in size. Conditions: ATP luminescence (CellTiter-Glo), 18 h; max response: stronger effect = lower value. An outline of the steps:
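ATP luminescence (CellTiter-Glo) reports metabolically competent cell number after parental HEK293 cells, 2,000/well, were treated with DMSO-dissolved compounds for 18 h at 37 C; reagent incubation 30 min, room temperature.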

The nature of assay [17]: qHTS assay for cell viability of the p53RE-bla HCT-116 cell line (AID 743292). Also: potency is read from the fitted curve at half-maximal effect; nearly all actives have a fitted effect of over 55% in size. An outline of the steps:
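CellSensor p53RE-bla HCT-116 cells (4,000/well) pre-incubated 5 h at 37 C, then exposed to compounds in DMSO for 16 h at 37 C. Viability read as ATP content by CellTiter-Glo luminescence after 30 min at room temperature.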

The nature of assay [18]: qHTS assay for small molecule activators of the human pregnane X receptor (PXR) signaling pathway (AID 720659; call rule not given here; also: 0% is about no effect).

Inconclusive results are not listed. This is one part of the list. Active and inactive are the calls of the source. Unless noted, calls follow the shape of the dose curve; as a rule, active = well fitted curve in the direction sought with a large enough effect; inconclusive = small, poorly fitted or top-dose-only effect, or another doubt; inactive = no such curve, though single readings can be large; an effect the other way counts as inactive or inconclusive.

Chain of Peroxisome proliferator-activated receptor alpha (Homo sapiens) (Q07869 whole entry, looked up, the tested form may be a part): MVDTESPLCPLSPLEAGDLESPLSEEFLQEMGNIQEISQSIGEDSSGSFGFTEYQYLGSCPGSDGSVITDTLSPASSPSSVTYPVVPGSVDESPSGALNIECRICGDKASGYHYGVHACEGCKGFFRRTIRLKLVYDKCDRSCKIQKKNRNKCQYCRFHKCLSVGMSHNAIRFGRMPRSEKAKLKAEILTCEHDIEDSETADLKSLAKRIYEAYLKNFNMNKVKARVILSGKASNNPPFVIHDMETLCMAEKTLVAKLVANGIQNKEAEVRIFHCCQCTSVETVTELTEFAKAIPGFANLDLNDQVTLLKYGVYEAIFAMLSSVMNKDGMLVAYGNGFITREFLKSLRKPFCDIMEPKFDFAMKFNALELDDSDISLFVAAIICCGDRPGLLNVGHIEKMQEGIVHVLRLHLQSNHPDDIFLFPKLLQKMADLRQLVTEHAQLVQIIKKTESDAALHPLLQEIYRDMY
Chain of Cytochrome P450 2C19 (Homo sapiens) (P33261 whole entry, looked up): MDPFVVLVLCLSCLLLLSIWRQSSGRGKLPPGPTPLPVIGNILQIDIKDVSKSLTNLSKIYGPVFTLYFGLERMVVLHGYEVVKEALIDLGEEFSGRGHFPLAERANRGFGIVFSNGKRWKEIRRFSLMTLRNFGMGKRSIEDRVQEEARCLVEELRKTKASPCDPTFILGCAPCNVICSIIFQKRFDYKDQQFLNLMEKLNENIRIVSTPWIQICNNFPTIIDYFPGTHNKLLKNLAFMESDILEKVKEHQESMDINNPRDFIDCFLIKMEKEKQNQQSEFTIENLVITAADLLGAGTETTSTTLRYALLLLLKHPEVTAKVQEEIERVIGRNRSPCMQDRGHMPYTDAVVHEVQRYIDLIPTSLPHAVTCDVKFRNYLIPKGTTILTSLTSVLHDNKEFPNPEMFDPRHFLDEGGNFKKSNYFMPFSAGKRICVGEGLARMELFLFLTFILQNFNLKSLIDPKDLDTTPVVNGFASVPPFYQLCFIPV
Chain of DNA polymerase eta (Homo sapiens) (Q9Y253 whole entry, looked up): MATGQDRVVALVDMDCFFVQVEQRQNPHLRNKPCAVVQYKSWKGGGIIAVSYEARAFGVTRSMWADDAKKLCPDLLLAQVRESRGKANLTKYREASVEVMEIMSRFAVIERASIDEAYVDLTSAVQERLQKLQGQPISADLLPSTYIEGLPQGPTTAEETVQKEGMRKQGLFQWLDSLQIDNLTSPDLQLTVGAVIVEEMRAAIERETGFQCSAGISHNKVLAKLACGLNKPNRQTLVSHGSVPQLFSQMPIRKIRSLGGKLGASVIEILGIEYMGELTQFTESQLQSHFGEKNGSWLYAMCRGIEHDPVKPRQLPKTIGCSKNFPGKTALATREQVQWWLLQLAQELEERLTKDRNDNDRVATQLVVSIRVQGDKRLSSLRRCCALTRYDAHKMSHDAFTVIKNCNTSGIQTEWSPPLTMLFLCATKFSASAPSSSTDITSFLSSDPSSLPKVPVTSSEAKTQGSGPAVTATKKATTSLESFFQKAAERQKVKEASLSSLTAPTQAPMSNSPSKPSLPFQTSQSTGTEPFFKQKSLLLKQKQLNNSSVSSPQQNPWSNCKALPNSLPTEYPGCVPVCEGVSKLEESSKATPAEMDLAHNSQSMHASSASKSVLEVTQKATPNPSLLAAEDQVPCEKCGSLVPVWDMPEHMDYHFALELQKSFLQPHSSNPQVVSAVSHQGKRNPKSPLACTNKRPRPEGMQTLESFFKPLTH
Chain of Cytochrome P450 2D6 (Homo sapiens) (P10635 whole entry, looked up): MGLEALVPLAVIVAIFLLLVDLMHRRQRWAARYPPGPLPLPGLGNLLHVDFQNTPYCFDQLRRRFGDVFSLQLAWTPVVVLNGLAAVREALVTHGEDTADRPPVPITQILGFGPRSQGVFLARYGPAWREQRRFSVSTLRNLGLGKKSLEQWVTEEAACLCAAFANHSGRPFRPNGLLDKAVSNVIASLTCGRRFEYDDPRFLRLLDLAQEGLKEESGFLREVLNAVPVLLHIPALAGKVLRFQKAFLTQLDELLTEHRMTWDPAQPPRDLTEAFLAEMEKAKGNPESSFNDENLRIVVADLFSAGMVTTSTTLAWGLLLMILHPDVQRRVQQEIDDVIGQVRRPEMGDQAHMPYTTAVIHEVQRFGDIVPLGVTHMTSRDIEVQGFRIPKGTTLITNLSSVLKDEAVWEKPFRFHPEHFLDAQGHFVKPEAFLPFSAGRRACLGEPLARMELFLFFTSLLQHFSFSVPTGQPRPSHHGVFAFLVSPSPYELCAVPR

As to `C=Cc1c(C)c2cc3nc(cc4[nH]c(cc5nc(cc1[nH]2)C(C)=C5CCC(=O)OC)c(CCC(=O)O)c4C)[C@@]1(C)C3=CC=C(C(=O)OC)[C@H]1C(=O)OC`, the Potency in assay [1] is 0.894 µM (active).

Turning to `O=C1NC(=O)N(c2ccc(F)cc2)C(=O)/C1=C/c1ccc2c(c1)CCCN2Cc1ccccc1`, the Potency in [2] was 84.9 µM (active).

Consider `C[C@H]1[C@@H](CCC(=O)Nc2ccc(F)cc2)O[C@@H]2O[C@]3(C)CC[C@@H]4[C@H](C)CC[C@@H]1[C@@]24OO3`, for which, in assay [3], the remaining parasite growth % (stronger effect = lower value) was -0.086%. In assay [4], this compound showed an activity, percent of control of 0.199%. The same compound gave a remaining proliferation (% of control), lower = more inhibition in [5] of 0.121%.

In the case of `COc1c(-c2ccccc2)oc2c(ccc3occc32)c1=O`, the Potency is 1 µM (active) in assay [6], 3.16 µM (active) in [7], 10 µM (active) in [9] and 3.98 µM (active) in assay [10]. For the same compound, the Potency entry in assay [8] was “inactive”.

Turning to `C[C@@]12CC[C@@H]3c4ccc(O)cc4CC[C@H]3[C@H]1CC[C@H]2O`, in assay [6], the Potency result is “inactive”.

For `CCC(C(=O)O)C1OC(C(C)C(O)C(C)C(=O)C(CC)C2OC3(C=CC(O)C4(CCC(C)(C5CCC(O)(CC)C(C)O5)O4)O3)C(C)CC2C)C(C)CC1C` (stereo not given), in assay [1], the Potency is 0.0605 µM (active).

Regarding `[Cl][Sn]([c]1ccccc1)([c]1ccccc1)[c]1ccccc1`, the Potency is 0.486 µM (active) in [11]; 0.486 µM (active) in assay [14]; 0.891 µM (active) in [15]; 2.82 µM (active) in assay [16]; 7.94 µM (active) in assay [17]. In addition, the activation in assay [12] is -11.4% (inactive). Further, the max response in assay [13] is -6.19% (inactive). Also, the result in assay [18] was inactive.
